# In PubChem BioAssay AID652104 (National Center for Advancing Translational Sciences (NCATS), 2013):
# Values joined by “and” are separate entries in the source; they are usually repeats but may differ in a detail not shown here. Identical values can stand only once. In all, about 410,000 compounds went through this assay and about 7,200 (1.8%) were called active. Another 7% or so got no clear call; they are omitted. Calls come from the whole dose curve; as a rule, active = well fitted activation curve with a large enough effect; inconclusive = small, poorly fitted or top-dose-only effect, or another doubt; inactive = no such curve, though single readings can be large or run the other way. Shown is part of a subset that was picked to be rich in actives. Some compounds were tested as several samples or in several runs, with calls that do not always agree.
# Assay: qHTS of TDP-43 Inhibitors; note: nearly all actives have a fitted effect of over 50% in size; for growth rescue (activation): % of control where 0% means no effect
# Conditions: TDP-43 expressing yeast growth rescue, BacTiter-Glo, 24 h; series mostly up to 46.1 µM; growth rescue (activation): at the top concentration
# How it was run: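 Luminescence from BacTiter-Glo reports growth of TDP-43-expressing yeast after 24 hr at 30 deg C with compound. Cells were raffinose-pregrown to mid-log, then seeded in galactose medium at OD600=0.02.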
# Potency is the fitted concentration of half-maximal effect.
Compound,growth rescue (activation),Potency
CCN(Cc1ccccc1)Cc1c(O)ccc2c(=O)c(-c3ccc(Cl)cc3Cl)coc12,-19.7% (inactive),–
COc1ccc(C)cc1-n1c(-c2ccc(C)cc2)cc2c1CC(C)(C)CC2=O,–,inactive
COc1cccc(CNC(=O)CSc2c3c(nc4cc(Cl)ccc24)CCCC3)c1,0% (inactive),–
CC(C)c1ccc(NC(=O)c2ccc(Cn3nc(N4CCN(c5ccccc5)CC4)ccc3=O)o2)cc1,4.85% (inactive),–
CCN(CC)S(=O)(=O)c1ccc2c(c1)c(=O)c(C(=O)N1CCN(c3cccc(Cl)c3)CC1)cn2C,15.9% (inactive),–
Cc1cc(/C=N/NC(N)=O)c(C)n1C1CCCCC1,-16.5% (inactive),–
O=C(CNC(=O)Cc1ccccc1)NCC(=O)OCC(=O)c1ccccc1Cl,-11.4% (inactive),–
COc1ccccc1NC(=O)c1oc2ccccc2c1NC(=O)COc1ccccc1OC,13.7% (inactive),–
Cc1cc(NC(=O)c2cccc(Cl)c2)ccc1-c1cc2ccccc2oc1=O,0% (inactive),–
COc1ccc(C(O)c2nc(-c3ccc4c(c3)OCO4)cs2)cc1 (centres undefined),–,14.1 µM (active)
O=C(NC1CCN(Cc2ccccc2)CC1)c1ccc(Cn2c(=O)c3ccccc3n(Cc3cccc(F)c3)c2=O)cc1,22.9% (inactive),–
Cc1ccccc1NC(=O)CN1C(=O)C(C)(C)c2ccccc21,21.2% (inactive),–
COc1ccc(-c2ccc(CN3C(C(C)C)C(=O)N(Cc4cn(CC5CCCCC5)nn4)CCS3(=O)=O)cc2)cn1 (centres undefined),18.7% (inactive),–
Cc1ccccc1S(=O)(=O)NC(=O)C1(C)CCN1C(=O)C1(c2ccccc2)CCCC1 (centres undefined),–,35.5 µM (active)
O=C(CSc1ccc(-c2ccc(F)cc2)nn1)Nc1ccc2c(c1)OCCO2,17.7% (inactive),–
COc1cccc(CNC(=O)c2ccc3c(c2)N(Cc2ccc(C(F)(F)F)cc2)C(=O)c2ccccc2S3)c1OC,8.14% (inactive),–
Cc1nc(C)c(-c2csc(NCCc3ccccc3)n2)s1,–,15.8 µM (active)
O=C(c1c(F)cccc1Cl)N1CCN(S(=O)(=O)c2ccc3c(c2)OCCCO3)CC1,–,14.1 µM (active)
CCc1cc2c(N3CCN(c4nnc(CC)s4)CC3)ncnc2s1,–,17.8 µM (active)
COc1ccc(OCCCn2c(C3CC(=O)N(c4ccc(F)cc4)C3)nc3ccccc32)cc1 (centres undefined),28.2% (inactive),–
CCOc1ccc(NC(=O)CSc2c3c(nc4ccccc24)CCCC3)cc1,16.7% (inactive),–
CCN(CC)c1ccc(NC(=O)CN2C(=O)c3cccnc3Oc3ccc(Cl)cc32)c(C)c1,9.93% (inactive),–
CCOc1ccccc1CNCc1c(C(=O)O)c(C)n(Cc2ccc(C)cc2)c1C,-8.38% (inactive),–
CC(=O)c1cccc(Nc2ccc3cc(S(=O)(=O)N4CCC(C)CC4)ccc3n2)c1,26.4% (inactive),–
CCCCN1CC(c2nc3ccccc3n2CCCCOc2ccc(C)cc2C)CC1=O (centres undefined),-86.6% (inactive),–

Compound,growth rescue (activation),Potency
CCOC(=O)c1cccc(NC(=O)CCn2nnc3ccccc32)c1,-14.2% (inactive),–
CC(C)Oc1c(Br)cc(Br)cc1/C=N/NC(N)=S,18% (inactive),–
CCOc1ccc(CNC(=O)C2CCCN(S(=O)(=O)N(CC)c3ccc(OCC)cc3)C2)cc1 (centres undefined),18% (inactive),–
CN(C)c1ccc(C(CNS(=O)(=O)c2cc(F)ccc2F)N2CCOCC2)cc1 (centres undefined),-9.72% (inactive),–
Cc1ccc(CSc2oc(-c3cccs3)nc2S(=O)(=O)c2ccc(C)cc2)cc1,-1.5% (inactive),–
NC(=O)CSc1c[nH]c2ccccc12,-0.941% (inactive),–
COc1cc(C(=O)N2CCC(c3ccncc3)CC2)cc(OC)c1OC,-21.7% [at 9.22 µM] (inactive),–
O=C(Nc1c(C(=O)N2CCN(c3ccc(F)cc3)CC2)oc2ccccc12)c1ccco1,0% (inactive),–
Cc1cccc(-c2nc(SCc3ccc(Br)cc3)n3[nH]c(=O)cc3n2)c1,8.73% (inactive),–
CCc1nc2nc(C)cc(Nc3ccc(F)c(Cl)c3)n2n1,24.6% (inactive),–
CCCCNC(=O)c1ccc(-n2c(=S)[nH]c3ccccc3c2=O)cc1,5.1% (inactive),–
COc1cc(C(=O)Nc2ccc(OCc3cc(=O)n4ccc(C)cc4n3)cc2)cc(OC)c1OC,0.643% (inactive),–
COC(=O)c1scc(-c2ccccc2)c1S(=O)(=O)Nc1ccccc1,–,12.6 µM (active)
Cn1c(=O)n(Cc2c(F)cccc2Cl)c(=O)c2c1nc1n2CCN1c1ccc(F)cc1,9.24% (inactive),–
O=S1(=O)CCOC[C@H](Cc2ccccc2)N1Cc1ccccc1Br,11.1% (inactive),–
CC(=O)N1CCc2cc(S(=O)(=O)NC(Cc3ccccc3)C(=O)NCc3ccc(C)cc3)ccc21 (centres undefined),12.9% (inactive),–
CCN(CCCNC(=O)CSc1cc(=O)n(C)c2cc(Cl)ccc12)c1cccc(C)c1,-25.5% (inactive),–
COc1cccc(-c2cc(C(=O)N3CCN(c4ccccc4OC)CC3)no2)c1,–,22.4 µM (active)
CCCc1ccc(OCC(=O)NNC(=S)NC(=O)c2ccco2)cc1,–,3.98 µM (active)
Cc1nnc(SCC(=O)NCCOc2ccc(Cl)cc2)n1-c1ccccc1,14.2% (inactive),–
CCc1ccccc1NC(=O)c1sc2nc3c(cc2c1N)CN(Cc1ccccc1)CC3,21% (inactive),–
CCC(C(=O)Nc1cccc(Cl)c1C)n1nc(-c2ccc(C)cc2)ccc1=O (centres undefined),19.3% (inactive),–
CCOC(=O)c1ccc(NC(=O)CCS(=O)(=O)c2ccc3c(c2)oc(=O)n3C)cc1,21.4% (inactive),–
COc1ccc(CNC(=O)c2cc3c(-c4ccccc4F)nn(C)c3s2)c(OC)c1,19.5% (inactive),–
COC(=O)CN1C(C)=Nc2ccc(Br)cc2C1c1ccccc1 (centres undefined),-3.72% (inactive),–

Compound,growth rescue (activation),Potency
CC(C)(C)OC(=O)N1CCC(c2c(C(=O)N3CCc4ccccc4C3)cnn2-c2ccc(F)cc2)CC1,3.82% (inactive),–
CCOC(=O)c1cc2occc2n1CC(=O)NC1CCC(C)CC1 (centres undefined),-11.8% (inactive),–
Cc1cccc(CNS(=O)(=O)c2ccc(-c3cnc(C4CC4)o3)cc2)c1,–,inactive and 12.6 µM (active)
Cc1cccc(Cn2c(=O)n(CCC(=O)NCCc3ccc(Cl)cc3)c(=O)c3sccc32)c1,-5.44% (inactive),–
Cc1ccc(-c2ccc(CN3C(C)C(=O)N(Cc4cn(CCC5OCCCO5)nn4)CCS3(=O)=O)cc2)cc1 (centres undefined),4.45% (inactive),–
O=C(CNC(=O)OCc1ccccc1)NC1CCCCNC1=O (centres undefined),-16.7% (inactive),–
Cc1ccc(-c2nn3c(=O)cc(CN4CCN(S(=O)(=O)c5ccc(Cl)cc5)CC4)nc3s2)cc1,9.9% (inactive),–
FC(F)(F)c1cc(Nc2nc3ccccc3c3nncn23)ccc1Cl,0% (inactive),–
Cc1ccccc1NC(=O)c1c(NC(=O)c2ccccc2F)sc2c1CCC(C)C2 (centres undefined),18.8% (inactive),–
COc1ccc(NC(=O)CN(C)C(=O)c2ccc(NC3CC3)c([N+](=O)[O-])c2)cc1,-18.7% (inactive),–
CC1CCN(C(=O)CN(c2ccc(Oc3ccccc3)cc2)S(C)(=O)=O)CC1,–,12.6 µM (active)
COc1ccccc1CC(=O)Nc1ccc([N+](=O)[O-])cc1OC,–,11.2 µM (active)
COc1ccc(OC)c(CNC(=O)c2c3c(nc4ccccc24)C(=O)N(C2CCCCC2)C3)c1,2.95% (inactive),–
Cc1ccccc1-c1csc(C(O)c2cccc(Cl)c2)n1 (centres undefined),8.26% (inactive),–
Cc1ccc(NC(=O)CN2C(=O)C(c3ccc(F)cc3)=NC23CCCCCC3)c(C)c1,7.76% (inactive),–
CCc1cc2c(cc3c(=O)n(CC(=O)NCCc4ccc(OC)c(OC)c4)ncn32)s1,7.79% (inactive),–
COc1cccc(NC(=O)C(=O)NCC(c2ccc3c(c2)OCO3)N2CCN(C)CC2)c1 (centres undefined),2.35% (inactive),–
Cc1ccc(Nc2ccc3cc(S(=O)(=O)N4CCCCC4)ccc3n2)cc1F,21.6% (inactive),–
CC1CC(C)(C)NC(=S)N1CCC(=O)N1CCN(Cc2ccccc2)CC1 (centres undefined),-6.5% (inactive),–
CC1CC2=C(CC1/C=N/NC(N)=S)C(C)(C)CCC2 (centres undefined),–,22.4 µM (active)
COc1ccc(-c2nc(S(=O)(=O)c3ccccc3)c(N3CCCCC3)o2)cc1,3.8% (inactive),–
COc1cc(C(=O)NCCS(=O)(=O)N2CCN(c3ccccc3)CC2)cc(OC)c1OC,22.3% (inactive),–
COc1ccccc1NC(=O)c1cc(C2CC2)nc2c1c(C)nn2-c1ccc(C)cc1,0% [at 9.22 µM] (inactive),–
Cc1nnc(SCc2cc(=O)c3cc(F)ccc3[nH]2)n1C,13.1% (inactive),–
CCOC(=O)c1ccccc1NC(=O)c1sc2nc(-c3ccc(F)cc3)cn2c1C,19.9% (inactive),–

Compound,growth rescue (activation),Potency
O=C(Nc1ccc2nc(SCC(=O)N3CCc4ccccc43)sc2c1)c1ccccc1F,-12.6% (inactive),–
O=c1cc(Cn2nnc(-c3ccc(Cl)cc3)n2)nc2sccn12,–,11.2 µM (active)
Cc1ccc(C(=O)OCC(=O)NC2CCCCCCC2)cc1C,17.2% (inactive),–
O=C(CN1CCSc2ccccc21)N1CCN(c2ccccc2)CC1,29.6% (inactive),–
O=C1c2ccccc2S(=O)(=O)N1Cc1c(F)cccc1Cl,-8.24% (inactive),–
Cc1ccc(CN2CCCn3nc(C(=O)NCc4ccccc4Cl)cc3C2=O)cc1,19.2% (inactive),–
Cc1ccc2cc(/C=N/NC(=O)[C@@H]3CCCN3)c(Cl)nc2c1,–,4.47 µM (active)
COc1cccc2c1cc1c(=O)n(CC(=O)N3CCN(c4cccc(Cl)c4)CC3)nc(C)n12,7.4% (inactive),–
CSc1cccc(NC(=S)N(Cc2ccccc2)Cc2ccccn2)c1,–,20 µM (active)
CCOc1cc(CNC(=O)c2sc3ncnc(N(C)C4CCCCC4)c3c2C)ccc1OC,0% (inactive),–
Cc1ccc2nc(-c3ccccc3)c(CC3CCCCC3)n2c1,0% (inactive),–
Cc1ccc(CCN2CC(C(=O)NCCc3ccccc3)CC2=O)cc1 (centres undefined),4.24% (inactive),–
CCOc1cccc2c1N[C@@H](c1ccc(C(=O)O)cc1)[C@H]1CC=C[C@@H]21,28% (inactive),–
CCOc1ccc(NC(=O)c2c(NC(=O)Cc3ccccc3)sc3c2CCCCC3)cc1,0.279% (inactive),–
CCOc1ccc(-n2c(SCC(=O)NCc3ccccc3)nc3n[nH]c(C)c3c2=N)cc1,-8.4% (inactive),–
Cc1nn(CC(=O)N2CCN(c3cccc(C(F)(F)F)c3)CC2)c(=O)c2cc3sccc3n12,7.26% (inactive),–
C#Cc1cc(N2CCN(C(=O)c3ccoc3)CC2)n2nc(-c3cccc(Cl)c3)cc2n1,–,22.4 µM (active)
O=C(CSc1ccc2nnc(-c3ccccc3)n2n1)N1CCCc2ccccc21,7.54% (inactive),–
COC(=O)c1ccccc1NC(=O)c1cnn(-c2ccc(F)cc2)c1-n1cccc1,0% (inactive),–
Cc1ccc(C(C)C)c(OCCSc2nc3ccccc3n2CC(=O)O)c1,19.9% (inactive),–
COc1ccc(N2CCN(S(=O)(=O)CCNC(=O)C(c3ccccc3)c3ccccc3)CC2)cc1,17.7% (inactive),–
COc1ccc(-c2cc3c(c4c2ccn4C)C2CCC3C2)cn1 (centres undefined),–,20 µM (active)
COc1ccc(-c2cn3nc(N4CCCC(C(=O)NCCCOC(C)C)C4)sc3n2)cc1 (centres undefined),21.4% (inactive),–
Cc1ccc(Cn2c(=O)n(Cc3nc(-c4ccccc4)no3)c(=O)c3cc4c(cc32)OCO4)cc1,1.98% (inactive),–
